From PubChem
In the library only some 2.2% were active in any assay of this set; here they are far more common.
Shn3 3UTR inh – inhibitors of Schnurri-3 3'UTR reporter in osteoblasts; 360,000 tested, 0.52% active; inhibition, % at 12.5 µM; Clone20 osteoblast Shn3 3'UTR firefly luciferase, 24 h;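 active means mean inhibition of at least 75% with every replicate also reaching 75%; inconclusive means mean inhibition at least 75% but some replicate below; inactive means mean inhibition below 75%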;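 further: 0% = median of neutral control wells and 100% = pilot-screen positive control compound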
PfHsp90 set2 – growth inhibition of yeast expressing Plasmodium Hsp90; inhibition, % at 9.4 µM; S. cerevisiae expressing PfHsp90, BacTiter-Glo ATP, 48 h; yeast lacking PDR1 and PDR3 efflux regulators; AID 504621; 310,000 tested, 0.32% active;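 active means every replicate shows inhibition above about 80%, whatever the replicate mean, limit read from the data; inconclusive means mean inhibition reaches the set limit but some replicate falls short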;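 further: 0% = DMSO neutral controls and 100% = 20 µM radicicol positive controls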
Beta apoptosis – beta cell apoptosis inhibition. INS-1E cytokine-induced death, ATP luminescence, 48 h; percent of positive-control rescue, neutral wells zero. protection from apoptosis, % (concentration not given with the values). 300,000 tested, 0.8% active;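 active means Every replicate reaches about 75%, or at least half do and their mean reaches it too, limit read from the data; inconclusive means At least half of replicates reach the limit but their mean does not; inactive means Under half of replicates reach the limit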;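 further: 0% = cytokine-treated negative control wells and 100% = positive control rescue; higher means more ATP so stronger rescue from cytokine killing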
Calb FLC – C. albicans growth modulation with fluconazole; growth inhibition, % (test concentration not listed); C. albicans CaCi-2 (fluconazole-resistant clinical isolate) + fluconazole, Alamar Blue growth, 48 h; 300,000 tested, 0.57% active;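 active means growth inhibition above about 58% in most replicates, limit read from the data, passing the limit was not always enough; inconclusive means exactly half the replicates above a set limit; inactive means most replicates below a set limit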;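 further: all wells also contain fluconazole at 8 µg/ml as a sub-toxic cotreatment; 0% = median of DMSO wells and 100% = median of geldanamycin control wells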
CSC inhib – blocks cancer stem cells | cancer stem cell-like cells viability, luminescence | inhibition, % at 7.5 µM | 300,000 tested, 1.1% active | AID 2717; in the data active means inhibition above about 75%; inconclusive means no clear call, values can overlap the other calls; tested in HMLE shEcad cells
Starred values were filed as active, the others as inactive; ? = inconclusive; . = no result given; + = active, no number.

SMILES	Shn3 3UTR inh	PfHsp90 set2	Beta apoptosis	Calb FLC	CSC inhib
Cc1noc(C)c1COC(=O)C1CCN(S(=O)(=O)c2ccc(F)cc2)CC1	3	.	-6	.	.
COc1ccc(Cl)cc1NC(=S)NC1CCCC1	6	-17	.	-72	-2
COc1cc(OC)cc(-c2sc3ccc(OC)cc3c2C#CCO)c1	9	10	-5	.	102*
CCCOc1cccc(C(=O)N/N=C/c2coc3ccccc3c2=O)c1	-3	17	-5	108*	-8
CCC1(c2ccccc2)NC(=O)N(CC(=O)Nc2ccc(N3CCCC3)cc2C)C1=O (configuration not stated)	15	.	8	-1	-7
CCOC(=O)C1(Cc2cccc(OC)c2)CCN(C/C=C/c2ccccc2)CC1	67	1	8	5	6
O=C1ON(Cc2ccccc2)C(c2ccccc2)N1c1ccccc1 (configuration not stated)	-3	-4	.	.	.
CCN(C(=O)COC(=O)c1cc(=O)[nH]c2ccccc12)C1CCS(=O)(=O)C1 (configuration not stated)	2	-16	-2	-7	15
O=C(O)/C=C/c1cn(-c2ccccc2)nc1-c1cc2ccccc2o1	-7	90*	-5	8	3
Cc1[nH]n(C(N)=S)c(=O)c1N=Nc1cccc(C(F)(F)F)c1	-74	-17	28	-1	13
C=CCNC(=S)N1CCN(C2CCCCC2)CC1	2	-20	1	-4	0
Oc1c(Br)cc(Br)cc1C=NCc1ccccc1	-18	96*	-7	-10	-6
CCCCCn1c(N2CCC(Cc3ccccc3)CC2)nc2c1c(=O)[nH]c(=O)n2C	52	-99	20	-10	118*
CCn1c(-c2ccc(N(C)C)cc2)nc2ccccc21	31	-114	113*	-12	6
Oc1ccc(Nc2nc(NCC3CCCO3)c3ccccc3n2)cc1 (configuration not stated)	48	-15	.	35	.
O=C(c1ccnc(Cl)c1)N1CCCC(N2CCN(c3ccccc3F)CC2)C1 (configuration not stated)	-8	3	-3	-1	-10
COc1ccc(OC)c2c1C(=O)C(Cl)=C(Cl)C2=O	.	110*	114*	-3	96*
COc1cc2c(cc1NC(=O)CSc1nc3ccccc3[nH]1)oc1ccccc12	-5	-30	9	-4	80*
CCN(CC)c1ccc(/C=N/NC(=O)CNC(=O)C2COc3ccccc3O2)c(O)c1 (configuration not stated)	90*	.	99*	89*	4
O=C(CC1SC(=Nc2ccccc2)N(CCc2c[nH]c3ccccc23)C1=O)Nc1ccccc1F (configuration not stated)	2	-3	-4	12	81*
O=[N+]([O-])c1cc(S(=O)(=O)C(F)(F)F)ccc1Sc1nc2ccccc2s1	98*	109*	-5	111*	101*
O=C(Nc1ccccc1)c1nnsc1S(=O)c1ccc(Cl)cc1 (configuration not stated)	70	106*	8	42	106*
O=C(N/N=C(\c1ccccc1)c1ccccn1)c1ccccc1Cl	95*	.	94*	23	25
Cn1nnnc1Sc1ncnc2scc(-c3cccc(Br)c3)c12	3	-8	-13	.	89*
O=C(CSc1nc(-c2ccco2)cc(C(F)(F)F)n1)Nc1ccccc1C(F)(F)F	16	-44	8	-3	75*
SMILES	Shn3 3UTR inh	PfHsp90 set2	Beta apoptosis	Calb FLC	CSC inhib
COc1ccc(Cc2nc(-c3ccc(NC(=O)c4cccnc4)cc3)no2)cc1	40	39	107*	-2	13
CCn1c(-c2ccc(N)cc2)nc2ccccc21	-29	15	-5	-6	-9
O=C(Cc1ccccc1F)Nc1ccc(S(=O)(=O)N2CCCC2)cc1	-1	-3	0	.	25
Cn1nc(C(=O)NNC(=O)Cc2ccc(S(=O)(=O)N3CCOCC3)s2)c2ccccc2c1=O	6	-40	.	.	.
CCn1c(C)nc2cc(-c3nnc(-c4c(-c5ccccc5)noc4C)o3)ccc21	86*	.	113*	15	38
CCOC(=O)N=Nc1c2ccccc2c2nc3no[nH]c3nc12	100*	108*	.	112*	.
CCc1ccccc1NC(=S)NN	.	.	7	1	23
COc1ccc(N2C(=O)C3NN=C(C(=O)OCc4ccccc4)C3C2=O)cc1 (configuration not stated)	-7	10	.	-6	.
